From PubChem BioAssay
FBA Mtb inh: inhibitors of M. tuberculosis fructose-bisphosphate aldolase; P9WQA3; purified M. tuberculosis FBA, fluorescence read-out; inhibition, % at 1 µM; hit rate 2.3% among 360,000; AID 588726; in the data active means inhibition above about 27%
Target sequence (P9WQA3 whole entry, looked up): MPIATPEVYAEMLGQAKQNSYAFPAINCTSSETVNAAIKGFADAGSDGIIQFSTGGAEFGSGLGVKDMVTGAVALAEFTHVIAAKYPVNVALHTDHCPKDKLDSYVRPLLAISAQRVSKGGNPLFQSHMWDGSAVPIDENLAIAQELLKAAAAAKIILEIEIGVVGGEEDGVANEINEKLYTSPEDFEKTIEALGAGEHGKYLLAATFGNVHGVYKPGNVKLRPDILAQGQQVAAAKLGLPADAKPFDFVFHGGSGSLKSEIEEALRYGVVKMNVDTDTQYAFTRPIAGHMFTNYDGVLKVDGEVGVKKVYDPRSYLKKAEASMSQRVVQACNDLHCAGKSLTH
RecA splice inh: Mtb RecA intein splicing inhibition; P9WHJ3; cell-free RecA intein splicing, fluorescence; inhibition, % (concentration not given with the values); hit rate 0.75% among 290,000; in the data active means inhibition above about 30%
Mtb UGM inh: Mtb UDP-galactopyranose mutase inhibition | P9WIQ1 | purified UGM, fluorescence polarization probe displacement | inhibition, % at 10 µM | hit rate 0.06% among 320,000; in the data active means inhibition above about 10%, passing the limit was not always enough
Target sequence (P9WIQ1 whole entry, looked up): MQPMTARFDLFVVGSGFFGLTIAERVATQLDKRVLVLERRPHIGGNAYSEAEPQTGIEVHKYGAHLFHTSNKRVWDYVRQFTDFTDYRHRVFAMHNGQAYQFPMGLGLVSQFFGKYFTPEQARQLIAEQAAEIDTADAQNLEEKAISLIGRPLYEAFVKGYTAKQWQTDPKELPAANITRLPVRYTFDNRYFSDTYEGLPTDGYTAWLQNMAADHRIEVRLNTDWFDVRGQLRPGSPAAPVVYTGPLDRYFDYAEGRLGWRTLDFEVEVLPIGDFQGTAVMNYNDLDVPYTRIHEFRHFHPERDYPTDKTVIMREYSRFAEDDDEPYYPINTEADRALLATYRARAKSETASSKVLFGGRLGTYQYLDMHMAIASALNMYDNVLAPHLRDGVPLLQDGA
Rv3671c protease: inhibits the M. tuberculosis serine protease Rv3671c | P9WHR9 | inhibition, % at 5.96 µM | hit rate 0.048% among 320,000; in the data active means inhibition above about 38%;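 further: extracellular domain of Rv3671c used as enzyme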
Mtb bLac sens: beta-lactam sensitization of Mtb H37Rv; M. tuberculosis H37Rv growth with meropenem, percent inhibition; inhibition, % at 25 µM; hit rate 0.27% among 330,000; call rule not given here;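 further: growth measured after seven days incubation then overnight dye step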
GDH-TPI counter: inhibits GDH-TPI coupling enzymes, artifact for Mtb FBA screen | GDH-TPI coupled enzyme counterscreen, NADH absorbance | inhibition, % at 4.8 µM | hit rate 1.2% among 360,000 | AID 588335; in the data active means inhibition above about 30%
Large screens that a line does not name were inactive; ! = not confirmed by another sample. Rows were chosen to be rich in hits. Some 4% of all compounds tested hit in one or more screens of this group.

CCOC(=O)c1nnn(-c2nonc2-n2cccc2)c1CN1CCC(C)CC1	none
CC[C@]12c3[nH]c4ccccc4c3CCN1C(=O)C(CC(=O)NCCCn1ccnc1)C[C@@H]2C(=O)N1CCN(C(=O)c2ccco2)CC1 (stereo not given in full)	none (no result: RecA splice inh)
COCCNC(=O)C1CCCN(C(=O)c2cccnc2Oc2ccccc2)CC1 (stereo not given)	none (no result: RecA splice inh, Mtb UGM inh, Rv3671c protease, Mtb bLac sens)
CCNC(=O)NC(=O)C(C)OC(=O)[C@H](C)NS(=O)(=O)c1c(C)c(C)cc(C)c1C (stereo not given in full)	none
CNc1cncc(-c2ccoc2)n1	FBA Mtb inh 177 (no result: RecA splice inh, Mtb UGM inh, Rv3671c protease, Mtb bLac sens)
CC(C)(C)OC(=O)N[C@@H](Cc1ccccc1)c1nnc(SCC(N)=O)o1	none
O=C(CCN1C(=O)/C(=C/c2ccccc2Cl)SC1=S)NC1C=CS(=O)(=O)C1 (stereo not given)	none
CC(=O)N=C1SC2CS(=O)(=O)CC2N1c1ccc(-c2nc3ccc(C)cc3s2)cc1 (stereo not given)	none (no result: FBA Mtb inh, GDH-TPI counter)
Cc1ccc(C)c(-c2nc3ccc(N)cc3[nH]2)c1	FBA Mtb inh 189.5
O=[N+]([O-])c1cccc(COc2ccccc2CN2CCCC2)c1	none (no result: RecA splice inh, Mtb UGM inh, Rv3671c protease, Mtb bLac sens)
CC(C)Nc1ncnc2c1ncn2[C@H]1CN(Cc2cccs2)C[C@@H](CO)O1	none (no result: RecA splice inh, Mtb UGM inh, Rv3671c protease, Mtb bLac sens)
O=c1/c(=C/c2ccco2)sc2n1CN(c1ccccc1)CN=2	GDH-TPI counter 31.7
Cc1cc(=O)oc2cc(OC(=O)c3nn(C(C)C)c(=O)c4ccccc34)ccc12	FBA Mtb inh active
O=C(O)c1ccccc1N1C(=O)c2cccc3cccc(c23)C1=O	none
Cc1ccsc1/C=N/NC(=O)c1nnn(-c2nonc2N)c1-c1ccccc1	GDH-TPI counter 38.2
CCCC(=O)N1CCCC(c2cc(C(=O)NCc3cccnc3)no2)C1 (stereo not given)	none (no result: RecA splice inh, Mtb UGM inh, Rv3671c protease, Mtb bLac sens)
Cc1c(CC(=O)N2CCN(C(=O)C3COc4ccccc4O3)CC2)c(=O)oc2cc(O)cc(O)c12 (stereo not given)	FBA Mtb inh 177.2
COc1cc(NC(=O)OCc2ccccc2)c2ncccc2c1	none (no result: RecA splice inh, Mtb UGM inh, Rv3671c protease, Mtb bLac sens)
COc1ccc2c(C)c(CC(=O)N3C[C@H]4C[C@@H](C3)c3cccc(=O)n3C4)c(=O)oc2c1C	FBA Mtb inh 134.2
COc1ccc(/C=C(/C#N)C(=O)Nc2ccccc2C)cc1C(=O)O	none
CC(=O)Nc1ccc(C(=O)N2CCOCC2c2cc(C(=O)NCc3ccccc3)no2)cc1 (stereo not given)	none (no result: RecA splice inh, Mtb UGM inh, Rv3671c protease, Mtb bLac sens)
COc1ccccc1N=c1oc2cc(O)ccc2cc1C(N)=O	FBA Mtb inh active
COC(=O)Cn1cc(/C=N/NC(=O)c2ccc(C#N)cc2F)c2ccccc21	GDH-TPI counter 38
COc1ccccc1C(NC(=O)CC(C)C)c1c(O)ccc2ccccc12 (stereo not given)	none
CCO/C(C)=N/n1c2nc3ccccc3nc2c2c(=O)n(Cc3ccccc3Cl)c(C)nc21	GDH-TPI counter 33
COCCNC(=O)C1(C)CCCN(C(=O)c2ccccc2F)C1 (stereo not given)	none (no result: RecA splice inh, Mtb UGM inh, Rv3671c protease, Mtb bLac sens)
COc1cccc2c1cc1c(=O)n(CC(=O)N3CCCCCC3)nc(C)n12	FBA Mtb inh active, Mtb bLac sens inconclusive
COc1ccc(/C=C\C(=O)NCC(=O)N/N=C/c2ccc(O)cc2O)cc1	GDH-TPI counter 68
N#CC(c1ccc(O)cc1)N1CCN(C(C#N)c2ccc(O)cc2)CC1 (stereo not given)	GDH-TPI counter 82 (no result: RecA splice inh, Mtb UGM inh, Rv3671c protease, Mtb bLac sens)
COc1cc(/C=N/NC(=O)c2sc(N)c(C#N)c2C)cc(Br)c1O	GDH-TPI counter 38.2
CCC(=O)N1N=C(c2cccs2)CC1c1ccc(OC)cc1 (stereo not given)	none (no result: Rv3671c protease)
COC(=O)c1ccccc1-c1ccc(/C=N/NC(N)=O)o1	GDH-TPI counter 32
CC(C)c1ccc(/C=C2\SC(=O)N(CC(=O)NCCCn3ccnc3)C2=O)cc1	GDH-TPI counter 47
COc1ccc(-c2ccc(C(=O)NCc3ccc(C(F)(F)F)cc3)c3occc23)c(C)c1	none (no result: RecA splice inh, Mtb UGM inh, Rv3671c protease, Mtb bLac sens)
Cc1ccc(N=C2NC(=O)CC(C(=O)Nc3ccc4c(c3)OCO4)S2)cc1 (stereo not given)	none
CCOc1cc(/C=N/N=C(/N)c2nonc2N)cc(Br)c1OCc1ccc(Cl)cc1	GDH-TPI counter 31.6
CCCc1cc(=O)oc2cc(OCC(=O)Nc3ccc(S(N)(=O)=O)cc3)ccc12	none
Cc1c(C(=O)N/N=C/c2cccnc2)sc(N)c1C#N	GDH-TPI counter 31.0 (no result: Rv3671c protease)
COc1ccc(-n2nc(C(=O)NCC(=O)NCCN(C)C)c3ccccc3c2=O)cc1	none
CCOc1cc(-c2nc3ccccc3s2)ccc1O	FBA Mtb inh active
O=C(COc1ccc(-n2cnnn2)cc1)Nc1ccc(F)c(F)c1	none (no result: RecA splice inh)
Cc1[nH]n(-c2ccccc2)c(=O)c1C(c1ccccc1C(=O)O)c1c(C)[nH]n(-c2ccccc2)c1=O	none
CC(C)(O)[C@@H]1Cc2c(ccc3ccc(=O)oc23)O1	FBA Mtb inh active
CC(C)C[C@H](NC(=O)[C@H](Cc1ccccc1)n1c(=O)[nH]c2ccccc2c1=O)C(=O)N1CCC[C@@H]1C(=O)O	none (no result: RecA splice inh)
Cc1ccc(NC(=O)C2CC(=O)N/C(=N/N=C/c3ccco3)S2)cc1C (stereo not given)	GDH-TPI counter 52
Cc1nc(C(F)(F)F)ccc1C(=O)N1CCCCCC1(C)C(=O)NCC(C)C (stereo not given)	none (no result: RecA splice inh, Mtb UGM inh, Rv3671c protease, Mtb bLac sens)
NC(=O)c1sc2cc(C(F)(F)F)cnc2c1-c1cccs1	none
Cc1noc(/C=C/N(C)C)c1S(=O)(=O)N(C)CC(=O)NC1CCCCC1	GDH-TPI counter 51
COc1ccc(/C=C(/NC(=O)c2ccccc2)C(=O)N/N=C/c2cccs2)cc1OC	GDH-TPI counter 69.3
CC1CCN(C(c2cc3cc4c(cc3[nH]c2=O)OCO4)c2nnnn2CC2CCCO2)CC1 (stereo not given)	none
NC(=S)N=Nc1c(O)cc(O)c2[nH]c(=O)ccc12	GDH-TPI counter 37 (no result: RecA splice inh, Mtb UGM inh, Rv3671c protease, Mtb bLac sens)
COc1ccc(CCNC(=O)C2CCN(C(=O)c3ccc(C(C)(C)C)cc3)CC2)cc1	none
COc1cccc(-c2nc3ccccc3s2)c1O	none (no result: RecA splice inh)
CC(=O)Nc1cnc(-c2ccccc2C(C)=O)cn1	none (no result: RecA splice inh, Mtb UGM inh, Rv3671c protease, Mtb bLac sens)
Cc1nc(N(C)C)c2sc(=S)n(C)c2n1	GDH-TPI counter 30.7
CSc1ncc2[nH]c(C(O)c3ccccc3)nc2n1 (stereo not given)	none (no result: RecA splice inh, Mtb UGM inh, Rv3671c protease, Mtb bLac sens)
Cc1cccc(NC2=C(Cl)C(=O)OC2OC(=O)c2ccco2)c1 (stereo not given)	RecA splice inh 41.7
COc1cc(OC)cc(-c2c(-c3cccs3)c3cc(-c4ccn[nH]4)ccc3n2C)c1	none (no result: RecA splice inh)
Nc1ncc2[nH]c(N)nc2n1	none (no result: RecA splice inh, Mtb UGM inh, Rv3671c protease, Mtb bLac sens)
COc1ccc(-c2nc3c(s2)CN(S(C)(=O)=O)CC3)cc1OC	FBA Mtb inh 127 (no result: Rv3671c protease)
O=C(NNC(=O)c1cc2ccccc2[nH]1)OCc1ccccc1	none (no result: RecA splice inh)
Cc1ccccc1NCC(=O)N=Nc1c(O)[nH]c2ccc([N+](=O)[O-])cc12	GDH-TPI counter 36
COc1cc(/C=N/Nc2ncc(C(F)(F)F)cc2Cl)cc(OC)c1OC	GDH-TPI counter 32
Nc1nn2cc(-c3ccc(Br)cc3)nc2c2ccccc12	FBA Mtb inh 146
